In ChEMBL document CHEMBL3988442, “University of Dundee, Small-Polar-MMV Screening Library” (2021):
For some of these results: Entries with a potency or affinity are not part of this list.

Assays:
Design in all cases: scale not given: direction of the effect not stated beside the values
[1] = target: Protein translocase subunit SecA (Escherichia coli (strain K12)) (UniProt P10408); experiment: Assay to Identify E. coli SecA ATPase Inhibitors; format: functional; settings: 30 µM
[2] = target: T1, Ubiquitin-activating enzyme e1, putative (Leishmania donovani (strain BPK282A1)) (UniProt E9BSI1); experiment: Leishmania donovani Ubiquitin Activating Enzyme (LdE1); format: functional; settings: 30 µM
T1 sequence (whole entry): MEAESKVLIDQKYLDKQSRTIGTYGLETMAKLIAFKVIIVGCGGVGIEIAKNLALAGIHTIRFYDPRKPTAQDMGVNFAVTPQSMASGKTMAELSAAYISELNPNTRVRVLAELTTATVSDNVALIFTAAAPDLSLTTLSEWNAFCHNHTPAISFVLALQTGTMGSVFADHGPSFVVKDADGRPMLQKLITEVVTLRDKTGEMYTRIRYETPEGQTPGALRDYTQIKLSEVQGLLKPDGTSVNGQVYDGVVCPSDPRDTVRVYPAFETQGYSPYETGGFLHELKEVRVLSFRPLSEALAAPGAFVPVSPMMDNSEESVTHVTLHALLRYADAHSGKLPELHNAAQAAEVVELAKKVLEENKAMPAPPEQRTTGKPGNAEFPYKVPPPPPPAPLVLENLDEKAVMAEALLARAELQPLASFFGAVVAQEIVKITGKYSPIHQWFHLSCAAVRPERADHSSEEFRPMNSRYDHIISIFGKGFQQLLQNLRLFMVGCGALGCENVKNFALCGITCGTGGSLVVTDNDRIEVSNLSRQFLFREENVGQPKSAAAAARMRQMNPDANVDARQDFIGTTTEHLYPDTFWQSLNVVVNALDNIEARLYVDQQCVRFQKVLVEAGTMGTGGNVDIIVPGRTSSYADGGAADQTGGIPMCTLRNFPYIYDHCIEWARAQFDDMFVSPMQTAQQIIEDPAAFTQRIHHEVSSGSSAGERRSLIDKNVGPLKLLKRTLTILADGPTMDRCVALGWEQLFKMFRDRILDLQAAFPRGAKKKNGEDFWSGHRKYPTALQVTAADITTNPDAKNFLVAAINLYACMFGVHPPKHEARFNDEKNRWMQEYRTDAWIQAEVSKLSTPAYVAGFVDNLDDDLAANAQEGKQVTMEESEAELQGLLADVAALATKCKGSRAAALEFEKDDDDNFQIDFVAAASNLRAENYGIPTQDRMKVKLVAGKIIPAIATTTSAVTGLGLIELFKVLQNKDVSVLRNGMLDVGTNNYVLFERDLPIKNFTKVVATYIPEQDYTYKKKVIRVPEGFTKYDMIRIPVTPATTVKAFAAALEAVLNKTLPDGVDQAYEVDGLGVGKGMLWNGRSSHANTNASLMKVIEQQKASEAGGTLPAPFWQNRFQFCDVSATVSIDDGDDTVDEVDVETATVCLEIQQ

[3] = target: AMP-activated protein kinase, AMPK (Homo sapiens) (UniProt P54646+O43741+P54619+Q9UGJ0+Q9Y478+Q13131+Q9UGI9); experiment: AMP-dependent Kinase enzyme assay. An in vitro enzyme assay that detects ADP turnover that is directly proportional to AMPK activity. This uses naive AMPK that is activated during the assay with MK-8722; format: functional; settings: 30 µM
[4] = target: Sialic acid-binding Ig-like lectin 9 (Homo sapiens) (UniProt Q9Y336); experiment: Hs-Siglec9 ALPHAscreen SOP 20170721; settings: 10 µM
Trypanosoma cruzi = experiment: Trypanosoma cruzi phosphomannomutase and mannose-1-phosphate guanylyltransferase assay; format: functional; settings: 10 µM
[5] = target: T2, Arginase-2, mitochondrial (Homo sapiens) (UniProt P78540); experiment: in vitro enzyme assay to detect the production of urea directly proportional to the activity of Arginase II; format: functional; settings: 33.3 µM; further: in the data most compounds retested in dose-response had high values
T2 sequence (whole entry): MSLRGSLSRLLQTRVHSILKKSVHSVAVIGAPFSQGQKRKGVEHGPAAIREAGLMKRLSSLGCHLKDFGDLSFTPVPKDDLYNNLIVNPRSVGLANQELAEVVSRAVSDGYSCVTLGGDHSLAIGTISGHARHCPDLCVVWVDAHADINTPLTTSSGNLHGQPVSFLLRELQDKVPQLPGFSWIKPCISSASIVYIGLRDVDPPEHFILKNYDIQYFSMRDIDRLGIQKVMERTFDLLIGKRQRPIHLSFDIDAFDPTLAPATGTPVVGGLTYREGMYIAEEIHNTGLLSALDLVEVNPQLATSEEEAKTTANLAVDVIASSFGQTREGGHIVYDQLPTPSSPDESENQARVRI

[6] = target: T3, Proteasome subunit beta (Trypanosoma cruzi) (UniProt O96673); experiment: Trypanosoma cruzi proteasome chymotrypsin-like activity (TcProtChymo) assay.; further: in the data most compounds retested in dose-response had high values; format: functional; settings: 9.37 µM
T3 sequence (whole entry): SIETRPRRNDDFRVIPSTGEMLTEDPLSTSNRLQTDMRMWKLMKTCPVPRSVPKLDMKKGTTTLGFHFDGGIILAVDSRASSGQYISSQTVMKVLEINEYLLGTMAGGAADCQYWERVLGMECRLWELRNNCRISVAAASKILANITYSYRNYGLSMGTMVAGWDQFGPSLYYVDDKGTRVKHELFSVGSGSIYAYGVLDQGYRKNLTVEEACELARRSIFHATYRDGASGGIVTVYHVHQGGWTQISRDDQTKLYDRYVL

Homo sapiens = organism: Homo sapiens; experiment: To identify inhibition of the IFN signalling (Jak-Stat) pathway via expression of an eGFP reporter gene under the control of an IFN-stimulated response element (ISRE) containing MxA promoter.; format: functional; settings: 30 µM
[7] = target: T4, Tyrosyl-tRNA synthetase, putative (Trypanosoma cruzi (strain CL Brener)) (UniProt Q4DSP6); experiment: Trypanosoma cruzi tyrosyl tRNA synthetase (TcYRS) _High Tyrosine SOP; format: functional; settings: 30 µM; further: in the data most compounds retested in dose-response had high values
T4 sequence (whole entry): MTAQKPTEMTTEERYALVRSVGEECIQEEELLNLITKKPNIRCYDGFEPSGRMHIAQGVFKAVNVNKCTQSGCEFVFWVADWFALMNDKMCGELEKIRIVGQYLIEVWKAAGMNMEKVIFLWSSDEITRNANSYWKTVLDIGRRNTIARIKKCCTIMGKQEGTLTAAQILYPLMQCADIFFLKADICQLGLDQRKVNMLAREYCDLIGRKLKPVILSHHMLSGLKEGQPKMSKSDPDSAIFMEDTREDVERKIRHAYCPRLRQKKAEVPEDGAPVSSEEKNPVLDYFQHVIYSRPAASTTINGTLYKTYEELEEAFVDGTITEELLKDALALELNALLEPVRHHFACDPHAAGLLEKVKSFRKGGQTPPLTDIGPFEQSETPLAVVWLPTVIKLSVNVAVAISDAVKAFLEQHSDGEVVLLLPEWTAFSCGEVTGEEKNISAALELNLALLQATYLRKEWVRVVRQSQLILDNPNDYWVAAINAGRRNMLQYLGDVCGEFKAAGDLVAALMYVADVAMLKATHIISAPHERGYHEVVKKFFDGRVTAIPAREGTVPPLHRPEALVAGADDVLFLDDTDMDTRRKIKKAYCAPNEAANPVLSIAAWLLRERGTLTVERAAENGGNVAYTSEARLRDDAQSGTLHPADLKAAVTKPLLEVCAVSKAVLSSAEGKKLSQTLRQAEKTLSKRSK

[8] = target: T4, Tyrosyl-tRNA synthetase, putative (Trypanosoma cruzi (strain CL Brener)); experiment: Trypanosoma cruzi tyrosyl tRNA synthetase (TcYRS) SOP; format: functional; settings: 30 µM
[9] = target: Chromo domain-containing protein 1 (Saccharomyces cerevisiae (strain ATCC 204508 / S288c) (Baker's yeast)) (UniProt P32657); experiment: ScCHD-1 Enzyme Inhibition Assay; format: functional; settings: 30 µM; further: in the data most compounds retested in dose-response had high values
Chromo domain-containing protein 1 (Saccharomyces cerevisiae (strain ATCC 204508 / S288c) (Baker's yeast)), sequence (P32657 whole entry, the tested form may be a part): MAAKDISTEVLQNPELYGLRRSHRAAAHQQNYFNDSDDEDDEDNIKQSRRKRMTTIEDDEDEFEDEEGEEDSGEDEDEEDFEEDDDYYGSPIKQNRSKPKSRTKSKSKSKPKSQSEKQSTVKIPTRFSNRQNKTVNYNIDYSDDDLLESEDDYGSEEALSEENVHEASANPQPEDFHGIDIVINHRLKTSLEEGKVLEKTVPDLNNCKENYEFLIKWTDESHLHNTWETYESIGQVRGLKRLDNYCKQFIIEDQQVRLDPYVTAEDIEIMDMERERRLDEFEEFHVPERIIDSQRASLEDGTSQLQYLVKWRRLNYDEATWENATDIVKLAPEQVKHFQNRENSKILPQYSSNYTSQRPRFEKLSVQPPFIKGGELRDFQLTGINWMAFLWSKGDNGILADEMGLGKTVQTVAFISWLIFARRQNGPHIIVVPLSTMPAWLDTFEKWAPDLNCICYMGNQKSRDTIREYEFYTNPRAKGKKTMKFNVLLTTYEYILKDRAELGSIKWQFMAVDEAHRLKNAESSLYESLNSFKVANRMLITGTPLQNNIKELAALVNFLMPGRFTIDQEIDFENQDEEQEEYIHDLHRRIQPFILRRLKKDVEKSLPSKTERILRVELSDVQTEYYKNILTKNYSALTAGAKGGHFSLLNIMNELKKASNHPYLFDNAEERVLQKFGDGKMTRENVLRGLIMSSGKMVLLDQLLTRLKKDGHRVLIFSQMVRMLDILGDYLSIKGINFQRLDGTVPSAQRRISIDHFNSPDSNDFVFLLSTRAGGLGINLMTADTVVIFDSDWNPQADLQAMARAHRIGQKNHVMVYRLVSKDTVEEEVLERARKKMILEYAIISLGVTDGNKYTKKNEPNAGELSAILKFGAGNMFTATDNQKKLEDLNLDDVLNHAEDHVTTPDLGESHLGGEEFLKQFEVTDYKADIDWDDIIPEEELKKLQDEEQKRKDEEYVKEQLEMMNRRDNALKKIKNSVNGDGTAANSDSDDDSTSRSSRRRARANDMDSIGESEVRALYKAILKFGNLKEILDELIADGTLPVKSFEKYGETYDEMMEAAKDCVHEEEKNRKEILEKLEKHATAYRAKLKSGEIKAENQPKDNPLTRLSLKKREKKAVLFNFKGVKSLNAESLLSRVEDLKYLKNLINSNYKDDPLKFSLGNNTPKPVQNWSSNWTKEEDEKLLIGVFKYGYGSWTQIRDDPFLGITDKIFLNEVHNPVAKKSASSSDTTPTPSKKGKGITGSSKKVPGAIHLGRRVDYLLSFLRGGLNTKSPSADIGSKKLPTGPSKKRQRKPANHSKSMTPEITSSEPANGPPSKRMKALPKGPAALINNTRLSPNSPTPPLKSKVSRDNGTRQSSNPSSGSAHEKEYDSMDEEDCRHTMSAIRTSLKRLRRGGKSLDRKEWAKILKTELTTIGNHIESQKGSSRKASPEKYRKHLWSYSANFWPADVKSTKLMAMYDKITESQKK

Sialic acid-binding Ig-like lectin 9 (Homo sapiens), sequence (Q9Y336 whole entry): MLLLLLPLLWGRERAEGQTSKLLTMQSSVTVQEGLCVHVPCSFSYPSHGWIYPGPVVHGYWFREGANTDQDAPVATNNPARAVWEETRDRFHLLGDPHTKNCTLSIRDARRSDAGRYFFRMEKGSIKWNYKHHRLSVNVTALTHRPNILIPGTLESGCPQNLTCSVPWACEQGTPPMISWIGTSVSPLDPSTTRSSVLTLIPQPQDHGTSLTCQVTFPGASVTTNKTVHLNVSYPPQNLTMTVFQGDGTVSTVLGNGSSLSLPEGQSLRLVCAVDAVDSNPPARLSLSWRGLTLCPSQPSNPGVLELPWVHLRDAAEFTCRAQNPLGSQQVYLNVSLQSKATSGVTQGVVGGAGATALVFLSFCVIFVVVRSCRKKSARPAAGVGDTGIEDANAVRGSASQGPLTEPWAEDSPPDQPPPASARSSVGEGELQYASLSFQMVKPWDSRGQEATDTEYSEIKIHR
Protein translocase subunit SecA (Escherichia coli (strain K12)), sequence (P10408 whole entry): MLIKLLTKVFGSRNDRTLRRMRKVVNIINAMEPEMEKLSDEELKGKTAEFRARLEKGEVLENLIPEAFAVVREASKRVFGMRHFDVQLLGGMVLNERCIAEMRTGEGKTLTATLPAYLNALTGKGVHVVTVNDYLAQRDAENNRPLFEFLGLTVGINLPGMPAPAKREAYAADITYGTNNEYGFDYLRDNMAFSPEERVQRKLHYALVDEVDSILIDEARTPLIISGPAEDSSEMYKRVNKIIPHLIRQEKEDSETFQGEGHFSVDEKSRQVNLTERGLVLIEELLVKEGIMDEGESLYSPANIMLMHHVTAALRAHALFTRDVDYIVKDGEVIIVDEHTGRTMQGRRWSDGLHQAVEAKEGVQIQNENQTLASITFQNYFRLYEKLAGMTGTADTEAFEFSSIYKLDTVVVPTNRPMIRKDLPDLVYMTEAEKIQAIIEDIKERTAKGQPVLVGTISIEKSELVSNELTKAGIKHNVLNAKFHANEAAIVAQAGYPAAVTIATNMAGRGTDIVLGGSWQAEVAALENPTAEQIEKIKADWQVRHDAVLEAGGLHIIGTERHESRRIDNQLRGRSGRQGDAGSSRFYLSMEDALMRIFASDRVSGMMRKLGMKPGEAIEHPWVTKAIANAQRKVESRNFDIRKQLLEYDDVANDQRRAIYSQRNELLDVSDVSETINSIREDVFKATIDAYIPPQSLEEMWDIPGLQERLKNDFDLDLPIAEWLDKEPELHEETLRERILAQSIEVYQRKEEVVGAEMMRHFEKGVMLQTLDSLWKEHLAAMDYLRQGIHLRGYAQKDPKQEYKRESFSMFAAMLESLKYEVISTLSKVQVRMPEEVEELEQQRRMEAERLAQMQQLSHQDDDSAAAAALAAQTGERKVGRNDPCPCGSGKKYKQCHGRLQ

Row | SMILES | Percent Effect [1] | Percent Effect [2] | Percent Effect [3] | Percent Effect [4] | Percent Effect (Trypanosoma cruzi) | Percent Effect [5] | Percent Effect [6] | Percent Effect (Homo sapiens) | Percent Effect [7] | Percent Effect [8] | Percent Effect [9]
1 | Cc1cc(NC(=O)CCN2CCCC2Cn2cncn2)no1 (stereo not given) | -6.97% | 8.86% | 1.01% | 2.13% | -0.718% | -2.8% | 14.9% | 2.3% | 4.17% | 10.1% | -27.3%
2 | Cc1nc(-c2ccco2)ccc1C(=O)N1CCCC1Cn1cccn1 (stereo not given) | -2.79% | 1.27% | 3.11% | 2.49% | -0.513% | 3.66% | 13.4% | 7.74% | 4.17% | 0% | -8.65%
3 | Cc1cnn(C2CN(Cc3nc(C(C)(C)C)no3)C2)c1 | -0.455% | 23.4% | -7.8% | -0.55% | 3.56% | 2.49% | 7.09% | 29.8% | 8.74% | 14.6% | -6.23%
4 | O=C(NCCNc1ncccn1)C1CCN(c2ncccn2)CC1 | -4.14% | 10.8% | -3.16% | 5.87% | 7.71% | -4.62% | 5.57% | 26.3% | -10.9% | 13.4% | 1.05%
5 | Cc1cnn(CCC(=O)N2C[C@H]3CC[C@@H]2CN(CC(=O)N(C)C)C3)c1 | 0.243% | 13.5% | -6.36% | 7.46% | 7.34% | 1.91% | 17.6% | 5.29% | 5.82% | 17.1% | -2.52%
6 | COCCCN1CCCN(C(C)C(=O)Nc2cccc(I)c2)CC1 (stereo not given) | -5.27% | -5.41% | 1.61% | 1.25% | -7.42% | -5% | 15.1% | -8.39% | 1.98% | -3.66% | -0.402%
7 | Cc1ccc(CN2CCN(CC3CC3)[C@@H]3CS(=O)(=O)C[C@@H]32)cc1C | -7.02% | 5.33% | -1.63% | 3.97% | -7.11% | 2.08% | 15.5% | 2.7% | -2.73% | 8.64% | -5.38%
8 | COCCNC(=O)c1sc(Nc2ccc(Cl)cn2)nc1C | -1.6% | 20% | -8.36% | 6.95% | 0.589% | -3.7% | 17.2% | 5.99% | 6.35% | 10.3% | -10.7%
9 | O=C(CCc1nc2cccnc2[nH]1)NCc1ccc2c(c1)OCO2 | -3.15% | 12% | 2.23% | 0.158% | 0% | -10.4% | 14.1% | -11.6% | 9.52% | 17.9% | -10%
10 | Cc1ccc(OCC(=O)NS(=O)(=O)c2cccnc2)cc1C | 0.796% | 15.8% | 3.98% | -2.26% | -7.52% | -3.45% | 17.4% | 29.1% | -1.47% | 4.88% | -9.25%
11 | CC(NC(=O)c1ccc2c(c1)OCC(=O)N2)c1ccccc1F (stereo not given) | -5.46% | 18.4% | 22% | 2% | 1.03% | -0.719% | 9.39% | -9.89% | 10.3% | 18.5% | -4.32%
12 | O=C(c1cc(COc2ccc3c(c2)OCO3)[nH]n1)N1CC=CC1CO (stereo not given) | -3.88% | -2.74% | 9.97% | 22.3% | -5.36% | 0.399% | 15.3% | 9.04% | 3.12% | -8.64% | 0.567%
13 | CC(=O)NC(C)(C)C(=O)Nc1ncc(Cc2ccc(C)c(F)c2)s1 | -2.79% | 13.9% | 1.18% | 3.12% | 8.51% | -2.37% | 13.2% | 28.2% | 5.21% | 17.7% | -33.1%
14 | CC1c2ncc(COc3cccnc3)n2CCN1C(=O)Cc1ccco1 (stereo not given) | -6.11% | 6.67% | 2.02% | 6.28% | -2.36% | -3.7% | 6.84% | -8.23% | 2.12% | 7.69% | 0.38%
15 | Cc1nn(C)c2c(=O)n(CC(=O)Nc3cc(Cl)cc(Cl)c3)nnc12 | 0.37% | 12% | 0.0353% | 1.72% | -6.29% | -1.58% | 19.6% | 12.4% | 2.12% | 10.3% | -8.24%
16 | Cc1ccc(C(CNCc2cnn(C(C)C)c2)N2CCOCC2)s1 (stereo not given) | -3.15% | -2.7% | -0.219% | -2.96% | -0.391% | -2.5% | 11.1% | -8.39% | 4.95% | 1.22% | -6.03%
17 | CC(=O)c1cccc(S(=O)(=O)N2CSCC2C(=O)NCC(F)(F)F)c1 (stereo not given) | -3.05% | 3.8% | 7.23% | 3.21% | -0.103% | -7.1% | 10.5% | 2.46% | 9.38% | 22.8% | -23.2%
18 | N#Cc1ccc(CN2CCN(C(=O)c3cc(C4CC4)[nH]n3)CC2)cc1 | -4.3% | 21.6% | -5.26% | 14.7% | 4.74% | -3.51% | 5.21% | 23.8% | 7.92% | 18.3% | -4.6%
19 | Cc1ncc(C(=O)N2C[C@H]3CC[C@@H]2CN(S(=O)(=O)N(C)C)C3)c(C)n1 | -2.89% | 16% | -1.8% | 16.2% | 2.82% | 27.6% | 17.3% | 1.16% | 7.1% | 16.1% | -6.2%
20 | CNc1cc2c(nn1)CCN(C(=O)c1ccc(-n3nccc3C)cc1)C2 | -3.9% | 7.79% | -0.653% | -3.32% | 6.56% | -1.9% | 11.4% | 14.4% | 6.67% | 9.41% | -16.2%
